Measurements from PubChem BioAssay (NCATS).
Inconclusive results are not listed. A call without a number means that no potency is given here. The source made the active and inactive calls. Calls come from the whole dose curve; as a rule, active = well fitted inhibition curve with a large enough effect; inconclusive = small, poorly fitted or top-dose-only effect; inactive = flat fitted curve, though single readings scatter.

What follows are molecules tested on astro (assay: Drug repurposing screens with cells derived from glioblastoma tumor samples (AID 1345199; note: nearly all actives have a fitted effect of over 40% in size)). Conditions: viability, ATP luminescence, 48 h; series mostly up to 45.9 µM.
Method: CD133+ cells were isolated from GBM patient biopsies and cultured as neurospheres. Neurospheres from four patients were used to screen the NCATS pharmaceutical collection (NPC) library of approved drugs and bioactive compounds. […] The neurospheres were incubated with drugs for 48 hours in 1536-well format, then assayed with an ATP content cell viability assay. […] These hits were cherry picked to confirm activity in the four original GBM lines screened plus three other slower growing GMB lines (unable to yield enough cells for a full primary screen). Variable activities of the confirmed primary hits in the different GBM patient lines were observed. The patient line 206 responded to the greatest number of compounds and line 923 responded to the least amount of active compounds.
Potency is the fitted concentration of half-maximal effect.

Structure (SMILES)	Potency
NCC[C@H](O)C(=O)N[C@@H]1C[C@H](N)[C@@H](O[C@H]2O[C@H](CN)CC[C@H]2N)[C@H](O)[C@H]1O[C@H]1O[C@H](CO)[C@@H](O)[C@H](N)[C@H]1O	inactive
CCCCC(CC)COS(=O)(=O)O (stereo not given)	inactive
O=C1c2ccccc2CN2C(=O)c3ccccc3CN12	inactive
O=P(O)(O)CP(=O)(O)O	inactive
CCCCC[C@H](O)/C=C/[C@@H]1[C@H]2C/C(=C/CCCC(=O)O)O[C@H]2C[C@H]1O	inactive
Cc1ccccn1	inactive
CCCC(=O)O	inactive
NC[C@@H]1CC[C@@H](N)[C@@H](O[C@H]2[C@H](O)[C@@H](O[C@H]3O[C@H](CO)[C@@H](O)[C@H](N)[C@H]3O)[C@H](N)C[C@@H]2N)O1	inactive
CC(=NCc1ccccc1)c1ccccc1O	inactive
CC(C)C1=CC2=CC[C@@H]3[C@](C)(CCC[C@@]3(C)C(=O)O)[C@H]2CC1	inactive
CCCCC/C=C\CCC(=O)N[C@H]1[C@H](Oc2c3cc4cc2Oc2ccc(cc2Cl)[C@@H](O[C@@H]2O[C@H](CO)[C@@H](O)[C@H](O)[C@H]2NC(C)=O)[C@@H]2NC(=O)[C@H](NC(=O)[C@@H]4NC(=O)[C@H]4NC(=O)[C@@H](Cc5ccc(c(Cl)c5)O3)NC(=O)[C@H](N)c3ccc(O)c(c3)Oc3cc(O)cc4c3)c3ccc(O)c(c3)-c3c(O[C@H]4O[C@H](CO)[C@@H](O)[C@H](O)[C@@H]4O)cc(O)cc3[C@@H](C(=O)O)NC2=O)O[C@H](CO)[C@@H](O)[C@@H]1O	inactive
C=CCCCCCCCCC(=O)OC	inactive
CS(=O)(=O)c1ccc([C@@H](O)[C@@H](COC(=O)CN)NC(=O)C(Cl)Cl)cc1	inactive
OC[C@H]1O[C@@H]2O[C@H]3[C@H](O)[C@@H](O)[C@@H](O[C@H]4[C@H](O)[C@@H](O)[C@@H](O[C@H]5[C@H](O)[C@@H](O)[C@@H](O[C@H]6[C@H](O)[C@@H](O)[C@@H](O[C@H]7[C@H](O)[C@@H](O)[C@@H](O[C@H]1[C@H](O)[C@H]2O)O[C@@H]7CO)O[C@@H]6CO)O[C@@H]5CO)O[C@@H]4CO)O[C@@H]3CO	inactive
C=C1CC[C@H](O)CC1=C/C=C1\CCC[C@]2(C)[C@@H]([C@H](C)CC[C@@H](O)C(C)(C)O)CC[C@@H]12	inactive
NC(=O)c1cc[n+](CC2=C(C(=O)O)N3C(=O)[C@@H](NC(=O)C(c4ccccc4)S(=O)(=O)[O-])[C@H]3SC2)cc1 (stereo not given in full)	inactive
c1ccc2cc(C3=NCCN3)ccc2c1	inactive
C=C1[C@@H]2CC[C@@H](C2)C1(C)C	inactive
CC(=O)N[C@@H]([C@@H](O)[C@H](O)[C@H](O)CO)[C@@H](O)CC(=O)C(=O)O	inactive
CN(C)C(=O)CCSC(SCCC(=O)O)c1cccc(/C=C/c2ccc3ccc(Cl)cc3n2)c1 (stereo not given)	17.8 µM (active)

Structure (SMILES)	Potency
OC[C@H]1OC([S-])[C@H](O)[C@@H](O)[C@@H]1O.[Au+] (stereo not given in full)	inactive
O=C(CCCN1CCC(C(=O)c2ccc(F)cc2)CC1)c1ccc(F)cc1	inactive
Cc1ccc(S(=O)(=O)NC(=O)N[C@@H](C)Cc2ccccc2)cc1	inactive
COc1ccc(/C=C/C(=O)OCCC(C)C)cc1	inactive
CO/N=C(\C(=O)N[C@@H]1C(=O)N2C(C(=O)O)=C(CSc3nnnn3C)CS[C@H]12)c1csc(N)n1	inactive
O=C(O)c1cc(O)c2c(c1)[C@H]([C@H]1c3cc(C(=O)O)cc(O)c3C(=O)c3c(O[C@@H]4O[C@H](CO)[C@@H](O)[C@H](O)[C@H]4O)cccc31)c1cccc(O[C@@H]3O[C@H](CO)[C@@H](O)[C@H](O)[C@H]3O)c1C2=O	inactive
C[C@@H]1C[C@H]2[C@@H]3CCC4=CC(=O)C=C[C@]4(C)[C@@]3(F)[C@@H](O)C[C@]2(C)[C@@]1(O)C(=O)COC(=O)c1cccc(S(=O)(=O)O)c1	inactive
O=P(O)(O)OP(=O)(O)O	inactive
C[C@H](NCCc1ccc(O)cc1)[C@H](O)c1ccc(O)cc1	inactive
NS(=O)(=O)c1cc2c(cc1Cl)NC(Cc1ccccc1)NS2(=O)=O (stereo not given)	inactive
CCC(C)[C@@H](N)C(=O)O (stereo not given in full)	inactive
CCc1ccc(S(=O)(=O)O)cc1	inactive
CC(C)CCC[C@@H](C)[C@H]1CC[C@H]2[C@@H]3CC[C@@H]4C[C@H](O)CC[C@]4(C)[C@H]3CC[C@]12C	inactive
CC(C)CN(C[C@@H](OP(=O)(O)O)[C@H](Cc1ccccc1)NC(=O)O[C@H]1CCOC1)S(=O)(=O)c1ccc(N)cc1	inactive
CN1C(=O)OC(C)(C)C1=O	inactive
CCOC(=O)[C@@H](N)CS	inactive
CNC(=O)C[C@@H](N)C(=O)N[C@@H](C(=O)N[C@@H]1C(=O)N2[C@@H]1SC(C)(C)[C@@H]2C(=O)O)c1ccc(O)cc1	inactive
CC(C)[C@@H](N)C(=O)O	inactive
N#Cc1ccc2c(c1)N(CCCN1CCC(O)CC1)c1ccccc1S2	inactive
CCCCCCCCCCCCCCCC(=O)OC[C@@H](O)[C@H]1OC[C@H](O)[C@H]1O	inactive
